Screens: PubChem, several laboratories
Calb FLC – C. albicans growth inhibition with fluconazole, primary screen, CaCi-2 strain, Alamar Blue fluorescence | growth inhibition, % (concentration not given with the values) | AID 1979, 2009 | C. albicans CaCi-2 (fluconazole-resistant clinical isolate) + fluconazole, 48 h | 300,000 tested, 0.57% active;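 active = growth inhibition above about 58% in most replicates, limit read from the data, passing the limit was not always enough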;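 note: all wells also contain fluconazole at 8 µg/ml as a sub-toxic cotreatment; 0% = median of DMSO wells and 100% = median of geldanamycin control wells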
PfM18AAP inh – PfM18AAP inhibitors, malaria aminopeptidase, primary screen, biochemical, QFRET, recombinant enzyme. M18 aspartyl aminopeptidase (Plasmodium falciparum 3D7). H-Glu-NHMec fluorogenic cleavage. inhibition, % at 7.35 µM. 290,000 tested, 1.2% active. AID 1822, 2009;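 active = inhibition above the campaign mean inhibition over all tested compounds plus 3 SD, cut at about 28% in these data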;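 note: 0% = plate median of test compound wells and 100% = 2 mM ZnCl2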
Rin1 Abl inh – inhibitors of Rin1-Abl protein binding, primary screen, biochemical, TR-FRET; Tyrosine-protein kinase ABL1 (Homo sapiens) + Ras and Rab interactor 1 (Homo sapiens), …; inhibition, % at 7.35 µM; 360,000 tested, 0.4% active; in the data active = inhibition above about 5%, passing the limit was not always enough
Fh CTSL1 inh – Fasciola hepatica cathepsin L1 inhibitors, primary screen, counter-screen for PFM18AAP inhibitor project, biochemical, QFRET, fluorogenic peptide substrate. inhibition, % at 5.96 µM. recombinant F. hepatica cathepsin L1, Z-Leu-Arg-MCA fluorescence. 300,000 tested, 0.49% active. AID 1906, 2009;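 active = inhibition above the mean of all tested compounds plus 3 SD, set per screening campaign, cut at about 17% in these data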;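 note: 0% = plate median of test compound wells and 100% = 1 µM Z-Phe-Ala-diazomethylketone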
Rin1 Abl conf – Rin1-Abl binding inhibitor retest, confirmation, biochemical, TR-FRET; 1,300 tested, 49% active; shares compounds with Rin1 Abl inh; inhibition, % at 7.35 µM; purified proteins; in the data active = inhibition above about 6.5%
GFP quench-1 – GFP fluorescence inhibitors and quenchers, artefact control for Rin1-Abl interaction inhibitor project, biochemical; inhibitors/quenchers counterscreen; 1,300 tested, 8.5% active; AID 602125, 2011; inhibition, % at 6.75 µM; shares compounds with Rin1 Abl inh; in the data active = inhibition above about 6.5%;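 note: ABL1-eGFP fusion protein alone without its partner RIN1-SBP; 0% = protein with vehicle and 100% = wells lacking protein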
GFP quench DR – GFP fluorescence inhibitors and quenchers, dose response, artefact control for Rin1-Abl interaction inhibitor project, biochemical; shares compounds with Rin1 Abl inh; AID 602182, 2012; IC50, µM; 230 tested, under 10 active; GFP fluorescence interference/quenching counterscreen;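 note: ABL1-eGFP fusion protein alone without its RIN1 binding partner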
GFP quench-2 – GFP fluorescence inhibitors and quenchers, late-stage follow-up, artefact control for Rin1-Abl interaction inhibitor project, biochemical, dose response | shares compounds with Rin1 Abl inh | GFP fluorescence quenching counterscreen | IC50, µM | 25 tested, under 10 active
Numbers without * were called inactive. A selection: hits, their analogues and other compounds. The true share with any hit is near 2.1%. Unless noted, the rule behind the calls is not given here.

What do the screens show for `Cc1ccc(C(C)NC(=O)C23CC4CC(CC(C4)C2)C3)cc1` (centres undefined)?
Calb FLC: -13; PfM18AAP inh: -10; Rin1 Abl inh: 6.0*; Fh CTSL1 inh: -7; Rin1 Abl conf: 0; GFP quench-1: -1

How did Cc1ccc(CCNC(=O)c2ccc(NC3=NC4CS(=O)(=O)CC4S3)cc2)cc1 (centres undefined) do in these assays?
Calb FLC: 3; PfM18AAP inh: 0; Rin1 Abl inh: 8.5*; Fh CTSL1 inh: -8; Rin1 Abl conf: 9.3*; GFP quench-1: 0

What do the screens show for `Clc1ccc(C2=Nc3cc(Cl)ccc3OC2)cc1`?
Calb FLC: -23; PfM18AAP inh: -3; Rin1 Abl inh: 1; Fh CTSL1 inh: 2

Results for CN(C)S(=O)(=O)Nc1cc(F)cc(F)c1 ?
Calb FLC: -16; PfM18AAP inh: -4; Rin1 Abl inh: -2; Fh CTSL1 inh: -3

How did COc1ccc(C2=NN(C(=O)c3ccco3)C(c3ccco3)C2)cc1OC (centres undefined) do in these assays?
Calb FLC: 16; PfM18AAP inh: 0; Rin1 Abl inh: 3; Fh CTSL1 inh: 9

What do the screens show for `CCN(CC)Cc1cc(O)c(CN(CC)CC)cc1O`?
Calb FLC: 30; PfM18AAP inh: 29*; Rin1 Abl inh: 11*; Rin1 Abl conf: 1; GFP quench-1: 5

Results for Cc1nn(CC(=O)Nc2ccc(C(=O)N3CCCCC3)cc2)c(=O)c2ccccc12 ?
Calb FLC: -7; PfM18AAP inh: 5; Rin1 Abl inh: 12*; Fh CTSL1 inh: -3; Rin1 Abl conf: 13*; GFP quench-1: 0

How did O=C(Nc1nc2c(s1)CCc1ccccc1-2)c1cccs1 do in these assays?
Calb FLC: -6; PfM18AAP inh: -13; Rin1 Abl inh: -4; Fh CTSL1 inh: 1

How did COc1ccc(CN=CC2=C(O)CNC2=O)cc1 do in these assays?
Calb FLC: -9; PfM18AAP inh: 0; Rin1 Abl inh: 34*; Fh CTSL1 inh: 4; Rin1 Abl conf: 43*; GFP quench-1: 0

Results for O=C(Cc1ccc(NC(=O)C2CCN(C(=O)c3ccccc3)CC2)cc1)Nc1ccc(C(=O)N2CCOCC2)cc1 ?
Rin1 Abl inh: 36*; Rin1 Abl conf: 37*; GFP quench-1: 0; GFP quench DR: >68; GFP quench-2: >68

Results for CC(=O)OCC(=O)C12OC(C)(C)OC1CC1C3CC=C4CC(O)CCC4(C)C3CCC12C (centres undefined) ?
Rin1 Abl inh: 12*; Rin1 Abl conf: 0; GFP quench-1: 0

What do the screens show for `CN(Cc1cnccn1)C(=O)C1CCC(=O)N(CCc2ccccc2)C1` (centres undefined)?
Calb FLC: 1; PfM18AAP inh: 3; Rin1 Abl inh: 25*; Fh CTSL1 inh: 5; Rin1 Abl conf: 29*; GFP quench-1: 1; GFP quench DR: >68

How did OCC1OC(n2cnc3c(NCc4ccccc4O)ncnc32)C(O)C1O (centres undefined) do in these assays?
Rin1 Abl inh: 20*; Rin1 Abl conf: 17*; GFP quench-1: -1; GFP quench DR: >67

What do the screens show for `CC(NS(=O)(=O)c1ccc2c(c1)CC(C)N2C(=O)C1CC1)c1ccccc1` (centres undefined)?
Calb FLC: 1; PfM18AAP inh: -6; Rin1 Abl inh: 9.5*; Fh CTSL1 inh: 4; Rin1 Abl conf: -1; GFP quench-1: -1

What do the screens show for `CCOC(=O)c1ccc(NC(=O)CN(C)S(=O)(=O)c2ccc(OC)cc2)cc1`?
Calb FLC: -1; PfM18AAP inh: 2; Rin1 Abl inh: 8.0*; Fh CTSL1 inh: -3; Rin1 Abl conf: -2; GFP quench-1: -1

What do the screens show for `COC(=O)Nc1ccc(Cn2cc(C(F)(F)F)ccc2=O)cc1`?
Calb FLC: 23; PfM18AAP inh: -4; Rin1 Abl inh: 3; Fh CTSL1 inh: -6

Results for COc1ccc(CNC(=O)CSc2ccsc2[N+](=O)[O-])cc1 ?
Calb FLC: -3; PfM18AAP inh: -3; Rin1 Abl inh: -2; Fh CTSL1 inh: -2

How did Cn1cccc1C(=O)NCC(c1ccc(F)cc1)N1CCOCC1 (centres undefined) do in these assays?
Calb FLC: 0; PfM18AAP inh: 1; Rin1 Abl inh: -2; Fh CTSL1 inh: 4

What do the screens show for `O=C1CCC(=O)N1CC1CC2CCC1C2` (centres undefined)?
Calb FLC: 3; PfM18AAP inh: -3; Rin1 Abl inh: 3; Fh CTSL1 inh: 1

Results for Cc1ccc(Nc2nc(-c3c(C)nc4ncccn34)cs2)cc1 ?
Calb FLC: 21; PfM18AAP inh: 5; Rin1 Abl inh: -4; Fh CTSL1 inh: 2

What do the screens show for `Cc1ccc(-c2[nH]c3cc(C(=O)NCCCn4ccnc4)ccc3c(=O)c2O)cc1`?
Calb FLC: 74; Rin1 Abl inh: 19*; Fh CTSL1 inh: 2; Rin1 Abl conf: 11*; GFP quench-1: 11*

What do the screens show for `CCOC(=O)N1CCN(C(=O)Nc2ccc(NC(=O)N3CCN(C(=O)OCC)CC3)cc2)CC1`?
Calb FLC: -5; PfM18AAP inh: 1; Rin1 Abl inh: 33*; Fh CTSL1 inh: 1; Rin1 Abl conf: 38*; GFP quench-1: -1; GFP quench DR: >68; GFP quench-2: >68

How did CN(C)C(CNC(=O)c1ccc(Br)cc1)c1ccco1 (centres undefined) do in these assays?
Calb FLC: 7; PfM18AAP inh: 0; Rin1 Abl inh: 3; Fh CTSL1 inh: -7

What do the screens show for `O=C(Oc1ccccc1C(=O)N1CCOCC1)c1ccc(F)cc1`?
Calb FLC: -3; PfM18AAP inh: -5; Rin1 Abl inh: 0; Fh CTSL1 inh: 5

What do the screens show for `COc1cc(CC(=O)OCC(=O)NC2CCCC2)cc(OC)c1OC`?
Rin1 Abl inh: 0

How did Cc1ccc(S(=O)(=O)N2CCC(C(=O)OCC(=O)Nc3cc(S(C)(=O)=O)ccc3Cl)CC2)cc1C do in these assays?
Calb FLC: -2; PfM18AAP inh: 4; Rin1 Abl inh: 0; Fh CTSL1 inh: -5
